The values below come from article PMC9911399, “Two distinct binding modes provide the RNA-binding protein RbFox with extraordinary sequence specificity”.

First the molecules themselves.
B1: CUAAUAC (DNA:RNA)
RNA: GGGAGACCGGAAUUCAGAUUGUCCCUAAUACUUAAAUCCCGUCGUAGCCACCA
DNA 1: CAATCTGAATTCCGGTCTCCC
DNA 2: TGGTGGCTACGACGGGATT
B2: UUAAUCA (DNA:RNA)
RNA: B1 RNA with C25U, A30C, C31A
DNA 1: CAATCTGAATTCCGGTCTCCC
DNA 2: TGGTGGCTACGACGGGATT
B3: UUUGCUU (DNA:RNA)
RNA: B1 RNA with C25U, A27U, A28G, U29C, A30U, C31U
DNA 1: CAATCTGAATTCCGGTCTCCC
DNA 2: TGGTGGCTACGACGGGATT
B4: CCAAUGG (DNA:RNA)
RNA: B1 RNA with U26C, A30G, C31G
DNA 1: CAATCTGAATTCCGGTCTCCC
DNA 2: TGGTGGCTACGACGGGATT
B5: UACCAUC (DNA:RNA)
RNA: B1 RNA with C25U, U26A, A27C, A28C, U29A, A30U
DNA 1: CAATCTGAATTCCGGTCTCCC
DNA 2: TGGTGGCTACGACGGGATT
B6: CAGGAGG (DNA:RNA)
RNA: B1 RNA with U26A, A27G, A28G, U29A, A30G, C31G
DNA 1: CAATCTGAATTCCGGTCTCCC
DNA 2: TGGTGGCTACGACGGGATT
B7: GGCAUGG (DNA:RNA)
RNA: B1 RNA with C25G, U26G, A27C, A30G, C31G
DNA 1: CAATCTGAATTCCGGTCTCCC
DNA 2: TGGTGGCTACGACGGGATT
B8: GCAUCGU (DNA:RNA)
RNA: B1 RNA with C25G, U26C, A28U, U29C, A30G, C31U
DNA 1: CAATCTGAATTCCGGTCTCCC
DNA 2: TGGTGGCTACGACGGGATT
B9: GCAUAGC (DNA:RNA)
RNA: B1 RNA with C25G, U26C, A28U, U29A, A30G
DNA 1: CAATCTGAATTCCGGTCTCCC
DNA 2: TGGTGGCTACGACGGGATT
B10: GGAAUGG (DNA:RNA)
RNA: B1 RNA with C25G, U26G, A30G, C31G
DNA 1: CAATCTGAATTCCGGTCTCCC
DNA 2: TGGTGGCTACGACGGGATT
B11: GUAUGGU (DNA:RNA)
RNA: B1 RNA with C25G, A28U, U29G, A30G, C31U
DNA 1: CAATCTGAATTCCGGTCTCCC
DNA 2: TGGTGGCTACGACGGGATT
B12: GUCAUGG (DNA:RNA)
RNA: B1 RNA with C25G, A27C, A30G, C31G
DNA 1: CAATCTGAATTCCGGTCTCCC
DNA 2: TGGTGGCTACGACGGGATT
B13: GGAUGGC (DNA:RNA)
RNA: B1 RNA with C25G, U26G, A28U, U29G, A30G
DNA 1: CAATCTGAATTCCGGTCTCCC
DNA 2: TGGTGGCTACGACGGGATT
B14: GUAUGGG (DNA:RNA)
RNA: B1 RNA with C25G, A28U, U29G, A30G, C31G
DNA 1: CAATCTGAATTCCGGTCTCCC
DNA 2: TGGTGGCTACGACGGGATT
B15: GCAUGGC (DNA:RNA)
RNA: B1 RNA with C25G, U26C, A28U, U29G, A30G
DNA 1: CAATCTGAATTCCGGTCTCCC
DNA 2: TGGTGGCTACGACGGGATT
B16: GGAUGGG (DNA:RNA)
RNA: B1 RNA with C25G, U26G, A28U, U29G, A30G, C31G
DNA 1: CAATCTGAATTCCGGTCTCCC
DNA 2: TGGTGGCTACGACGGGATT
B17: GCAUGGU (DNA:RNA)
RNA: B1 RNA with C25G, U26C, A28U, U29G, A30G, C31U
DNA 1: CAATCTGAATTCCGGTCTCCC
DNA 2: TGGTGGCTACGACGGGATT
B18: GCAUGGG (DNA:RNA)
RNA: B1 RNA with C25G, U26C, A28U, U29G, A30G, C31G
DNA 1: CAATCTGAATTCCGGTCTCCC
DNA 2: TGGTGGCTACGACGGGATT
B19: GUGUAAG (DNA:RNA)
RNA: B1 RNA with C25G, A27G, A28U, U29A, C31G
DNA 1: CAATCTGAATTCCGGTCTCCC
DNA 2: TGGTGGCTACGACGGGATT
B20: UAGUACG (DNA:RNA)
RNA: GGGAGACCGGAAUUCAGAUUGUCCUAGUACGUUAAAUCCCGUCGUAGCCACCA
DNA 1: CAATCTGAATTCCGGTCTCCC
DNA 2: TGGTGGCTACGACGGGATT
B21: CAGUGCA (DNA:RNA)
RNA: B20 RNA with U25C, A29G, G31A
DNA 1: CAATCTGAATTCCGGTCTCCC
DNA 2: TGGTGGCTACGACGGGATT
B22: GCCCCCA (DNA:RNA)
RNA: B20 RNA with U25G, A26C, G27C, U28C, A29C, G31A
DNA 1: CAATCTGAATTCCGGTCTCCC
DNA 2: TGGTGGCTACGACGGGATT
B23: UAGUAAA (DNA:RNA)
RNA: B20 RNA with C30A, G31A
DNA 1: CAATCTGAATTCCGGTCTCCC
DNA 2: TGGTGGCTACGACGGGATT
B24: GAUAUAC (DNA:RNA)
RNA: B1 RNA with C25G, U26A, A27U
DNA 1: CAATCTGAATTCCGGTCTCCC
DNA 2: TGGTGGCTACGACGGGATT
B25: AGUAAAU (DNA:RNA)
RNA: B1 RNA with C25A, U26G, A27U, U29A, C31U
DNA 1: CAATCTGAATTCCGGTCTCCC
DNA 2: TGGTGGCTACGACGGGATT
B26: GCAUUGG (DNA:RNA)
RNA: B1 RNA with C25G, U26C, A28U, A30G, C31G
DNA 1: CAATCTGAATTCCGGTCTCCC
DNA 2: TGGTGGCTACGACGGGATT
B27: CGCAUGG (DNA:RNA)
RNA: B1 RNA with U26G, A27C, A30G, C31G
DNA 1: CAATCTGAATTCCGGTCTCCC
DNA 2: TGGTGGCTACGACGGGATT
B28: GCCAUGG (DNA:RNA)
RNA: B1 RNA with C25G, U26C, A27C, A30G, C31G
DNA 1: CAATCTGAATTCCGGTCTCCC
DNA 2: TGGTGGCTACGACGGGATT
B29: CUUGGUG (DNA:RNA)
RNA: B1 RNA with A27U, A28G, U29G, A30U, C31G
DNA 1: CAATCTGAATTCCGGTCTCCC
DNA 2: TGGTGGCTACGACGGGATT
B30: AGGGUAG (DNA:RNA)
RNA: B1 RNA with C25A, U26G, A27G, A28G, C31G
DNA 1: CAATCTGAATTCCGGTCTCCC
DNA 2: TGGTGGCTACGACGGGATT
B31: CGGGCUC (DNA:RNA)
RNA: B1 RNA with U26G, A27G, A28G, U29C, A30U
DNA 1: CAATCTGAATTCCGGTCTCCC
DNA 2: TGGTGGCTACGACGGGATT
B32: GGGGCUC (DNA:RNA)
RNA: B1 RNA with C25G, U26G, A27G, A28G, U29C, A30U
DNA 1: CAATCTGAATTCCGGTCTCCC
DNA 2: TGGTGGCTACGACGGGATT
B33: CGGGGGC (DNA:RNA)
RNA: B1 RNA with U26G, A27G, A28G, U29G, A30G
DNA 1: CAATCTGAATTCCGGTCTCCC
DNA 2: TGGTGGCTACGACGGGATT
B34: GGGCUCU (DNA:RNA)
RNA: B20 RNA with U25G, A26G, U28C, A29U, G31U
DNA 1: CAATCTGAATTCCGGTCTCCC
DNA 2: TGGTGGCTACGACGGGATT
B35: CCCGGGC (DNA:RNA)
RNA: B1 RNA with U26C, A27C, A28G, U29G, A30G
DNA 1: CAATCTGAATTCCGGTCTCCC
DNA 2: TGGTGGCTACGACGGGATT
B36: GGGCUGU (DNA:RNA)
RNA: B1 RNA with C25G, U26G, A27G, A28C, A30G, C31U
DNA 1: CAATCTGAATTCCGGTCTCCC
DNA 2: TGGTGGCTACGACGGGATT
B37: CGGGCUG (DNA:RNA)
RNA: B20 RNA with U25C, A26G, U28G, A29C, C30U
DNA 1: CAATCTGAATTCCGGTCTCCC
DNA 2: TGGTGGCTACGACGGGATT
B38: ACCGGGC (DNA:RNA)
RNA: B1 RNA with C25A, U26C, A27C, A28G, U29G, A30G
DNA 1: CAATCTGAATTCCGGTCTCCC
DNA 2: TGGTGGCTACGACGGGATT
B39: GGGGCUG (DNA:RNA)
RNA: B20 RNA with U25G, A26G, U28G, A29C, C30U
DNA 1: CAATCTGAATTCCGGTCTCCC
DNA 2: TGGTGGCTACGACGGGATT

Residue numbers refer to the chain shown, from its start. In all, about 16,000 sequences were measured (“ka relative to ugcaugu”: median about 0.0091, highest 2% from about 0.032 on). This is one part of a sample in which the highest values are shown more often than they occur.

The assay concerns the target T1, RBFOX1 RRM (Homo sapiens, UniProt Q9NWB1 109-208).
T1 sequence: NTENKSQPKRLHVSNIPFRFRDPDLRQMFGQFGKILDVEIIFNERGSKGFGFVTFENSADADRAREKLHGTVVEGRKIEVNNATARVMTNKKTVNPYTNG
The experiment in a line: EMSA; HiTS-Eq, 1 nM pool, 10 min; buffer printed only for the single-RNA assays: 10 mM Tris pH 7.5, 150 mM NaCl, 3.4 mM EDTA, 0.001% NP-40, 30 C. Conditions: tags: His6 N-terminal (pET28a); label: 5' 32P. The method, boiled down: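 Purified wild-type or mutant RbFox RRM at increasing concentrations was equilibrated with 1 nM of 5′-radiolabelled RNA carrying 7 randomized nucleotides for 10 min in 50 µL. Unbound RNA was separated by 8% native PAGE and sequenced. Relative association constants came from read-count changes of each RNA species compared with the control reaction, normalised to the cognate motif.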
On the technique in general: Mobility shift assays separate free from complexed probe on a gel.
For B1, the binding signal is 0.00176 KA relative to UGCAUGU.

Consider B2, for which the binding signal is 0.00562 KA relative to UGCAUGU.

Take B3: the binding signal is 0.0228 KA relative to UGCAUGU.

As to B4, the binding signal is 0.00975 KA relative to UGCAUGU.

On to B5, for which the binding signal was 0.000341 KA relative to UGCAUGU.

Take B6: the binding signal was 0.00882 KA relative to UGCAUGU.

On to B7, for which the binding signal is 0.104 KA relative to UGCAUGU.

Consider B8, for which the binding signal was 0.0157 KA relative to UGCAUGU.

For B9, the binding signal was 0.0095 KA relative to UGCAUGU.

On to B10, for which the binding signal was 0.0293 KA relative to UGCAUGU.

Consider B11, for which the binding signal is 0.0104 KA relative to UGCAUGU.

B12: the binding signal was 0.0107 KA relative to UGCAUGU.

Regarding B13, the binding signal was 0.0116 KA relative to UGCAUGU.

Turning to B14, the binding signal was 0.00944 KA relative to UGCAUGU.

Regarding B15, the binding signal is 0.43 KA relative to UGCAUGU.

In the case of B16, the binding signal is 0.0169 KA relative to UGCAUGU.

As for B17, the binding signal is 0.558 KA relative to UGCAUGU.

As for B18, the binding signal was 0.0735 KA relative to UGCAUGU.

With B19, the binding signal is 0.0113 KA relative to UGCAUGU.

As to B20, the binding signal is 0.0135 KA relative to UGCAUGU.

Regarding B21, the binding signal is 0.0149 KA relative to UGCAUGU.

Turning to B22, the binding signal is 0.00457 KA relative to UGCAUGU.

B23: the binding signal is 0.00712 KA relative to UGCAUGU.

Turning to B24, the binding signal is 0.00528 KA relative to UGCAUGU.

As for B25, the binding signal is 0.00281 KA relative to UGCAUGU.

Turning to B26, the binding signal is 0.0185 KA relative to UGCAUGU.

For the molecule B27, the binding signal is 0.582 KA relative to UGCAUGU.

In the case of B28, the binding signal is 0.0159 KA relative to UGCAUGU.

Regarding B29, the binding signal was 0.0206 KA relative to UGCAUGU.

As to B30, the binding signal was 0.0176 KA relative to UGCAUGU.

Regarding B31, the binding signal was 0.0209 KA relative to UGCAUGU.

Regarding B32, the binding signal was 0.0466 KA relative to UGCAUGU.

Turning to B33, the binding signal was 0.0168 KA relative to UGCAUGU.

As for B34, the binding signal was 0.0214 KA relative to UGCAUGU.

Consider B35, for which the binding signal is 0.00898 KA relative to UGCAUGU.

Consider B36, for which the binding signal was 0.0234 KA relative to UGCAUGU.

On to B37, for which the binding signal is 0.0324 KA relative to UGCAUGU.

As for B38, the binding signal was 0.0122 KA relative to UGCAUGU.

B39: the binding signal was 0.0461 KA relative to UGCAUGU.
